# Screens: PubChem, National Center for Advancing Translational Sciences (NCATS)
# Hits are enriched below; roughly 9.4% of the tested compounds scored in any of these assays.
# NPC1 prom act = NPC1 promoter activation; Huh7 NPC1 promoter luciferase reporter, 24 h; Potency, µM (highest dose often 9.22 µM), actives largely listed as activators; 320,000 compounds, 2.4% hits; AID 485313; also: nearly all actives have a fitted effect of over 60% in size
#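 Huh7 reporter cells (NPC1 promoter driving luciferase) are dosed with compound for 24 h at 37 °C, 5% CO2; luciferase detection reagent is then added and luminescence measured after 10 min at ambient temperature.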
# Rab9 promoter act = Rab9 promoter activation. Huh7 Rab9 promoter-luciferase reporter, luminescence, 24 h. Potency, µM (series often up to 9.22 µM), hits mostly activators. 320,000 compounds, 2.8% hits; also: nearly all actives have a fitted effect of over 60% in size
#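 Promoter activation is measured as luciferase luminescence in Huh7 cells stably transfected with a Rab9 promoter–luciferase construct, following 24 h compound exposure at 37 °C and 10 min reagent incubation at ambient temperature.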
# FLuc modulator = inhibits or activates purified firefly luciferase, miR-21 counter-screen. Potency, µM (titrated, usually from 57.5 µM), most hits filed as inhibitors. purified FLuc, Km substrates, luminescence inhibition. 360,000 compounds, 6.9% hits; also: nearly all actives have a fitted effect of over 55% in size
# Target sequence (P08659 whole entry, looked up): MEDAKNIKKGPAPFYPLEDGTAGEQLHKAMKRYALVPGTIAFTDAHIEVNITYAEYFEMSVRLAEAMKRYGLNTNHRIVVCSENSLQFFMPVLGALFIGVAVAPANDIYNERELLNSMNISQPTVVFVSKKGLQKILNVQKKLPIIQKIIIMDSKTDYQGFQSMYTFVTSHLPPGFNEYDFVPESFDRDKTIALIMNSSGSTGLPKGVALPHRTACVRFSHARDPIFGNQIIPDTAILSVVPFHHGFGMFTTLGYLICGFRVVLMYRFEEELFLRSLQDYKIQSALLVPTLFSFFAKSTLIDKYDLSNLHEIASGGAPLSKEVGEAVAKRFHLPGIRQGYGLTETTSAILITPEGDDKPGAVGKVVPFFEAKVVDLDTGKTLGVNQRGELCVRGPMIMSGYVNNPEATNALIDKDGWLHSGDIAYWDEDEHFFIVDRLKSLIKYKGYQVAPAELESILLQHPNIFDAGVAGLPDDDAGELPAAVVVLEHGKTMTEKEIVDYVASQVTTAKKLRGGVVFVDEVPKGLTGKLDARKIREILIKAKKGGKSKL
#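 Purified P. pyralis luciferase, 10 nM final, with Km-level 10 uM D-luciferin and 10 uM ATP in 50 mM Tris acetate pH 7.5, 10 mM Mg acetate, 0.01% Tween-20, 0.05% BSA; 6-point qHTS titration about 60 µM downward; luminescence read.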
# ELG1 DNA repair = blocks ELG1-dependent DNA repair in HEK293T cells | HEK293T ELG1-luciferase reporter, luminescence, 16 h; DNA damage induced by 5-fluorouridine | Potency, µM (titrated, usually from 46.1 µM), most hits filed as inhibitors | 330,000 compounds, 2.3% hits | AID 504467; also: nearly all actives have a fitted effect of over 55% in size
#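 In this reporter screen, reduction of luminescence relative to DMSO vehicle indicated activity. Compounds and 5-fluorouridine were added together to 2,000 cells per well, incubated for 16 hr at 37 °C, then developed with ONE-Glo.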
# ELG1 genotox = genotoxicity induction in ELG1-luciferase HEK293T cells; HEK293T ELG1-luciferase reporter, luminescence, 16 h; Potency, µM (titrated, usually from 46 µM), actives largely listed as activators; 330,000 compounds, 1.3% hits; AID 504466; also: nearly all actives have a fitted effect of over 60% in size
#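 DMSO vehicle served as control against compound-treated ELG1-luciferase HEK293T cells; exposure lasted 16 hr at 37 °C and 5% CO2, followed by ONE-Glo luminescence detection after 30 min.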
# SMN2 splice up = SMN2 splice variant enhancement; HEK293 SMN2-luciferase splicing reporter, luminescence, 30-36 h; Potency, µM (titrated, usually from 46.1 µM), most hits filed as activators; 210,000 compounds, 2.8% hits; also: nearly all actives have a fitted effect of over 55% in size
#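 HEK293 cells carry an SMN2 […]–luciferase reporter in which exon 7 inclusion puts luciferase in frame. Cells were plated 10-12 h before compound addition, then incubated 30-36 h at 37C. ONE-Glo luminescence was read; sodium butyrate at 4.5 mM final served as control.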
# Hits are given with their value; 0 = inactive; ? = inconclusive; - = no result shown; ! = repeats disagree. Calls follow the shape of the dose curve; as a rule, active = well fitted curve in the direction sought with a large enough effect; inconclusive = small, poorly fitted or top-dose-only effect, or another doubt; inactive = no such curve, though single readings can be large; an effect the other way counts as inactive or inconclusive.
SMILES,NPC1 prom act,Rab9 promoter act,FLuc modulator,ELG1 DNA repair,ELG1 genotox,SMN2 splice up
CC(C)c1ccc(NC(=S)N2CCCC2)cc1,2.51µM,2.24µM,23.9µM,?,?,-
Cc1cccc(N(O)C(=O)Nc2cccc(Cl)c2)c1,0,0,16.9µM,?,?,-
Cc1ccc(-c2nn(-c3ccccc3)cc2/C=N/NC(=O)c2ccc(Br)o2)cc1,0,0,11µM,?,0,0
c1ccc(C(c2nnnn2Cc2ccco2)N2CCN(c3nc4ccccc4s3)CC2)cc1 (centres undefined),0,0,0,21µM,0,0
CCC(=O)Nc1ccc(NC(=O)C23CC4CC(CC(C4)C2)C3)cn1,0,0,0,?,?,?
COC(=O)c1ccc2c(c1)N(CC(=O)Nc1cccc(C(F)(F)F)c1)C(=O)c1ccccc1S2,-,-,0,-,-,-
COc1ccccc1/C=C(\C#N)C(=O)c1cccn1C,0,0,10.7µM,0,0,-
CCOc1ccc(NC(=O)CCS(=O)(=O)c2cccc3nonc23)cc1,-,-,0,-,-,0
CCC1CN(C(=O)N2CCC(C(=O)NCc3ccccc3F)CC2)c2ccccc2O1 (centres undefined),-,-,0,-,-,-
CC(C)(C)n1cnc2cc(NCc3ccccc3Cl)ccc21,-,-,13µM,-,-,0
c1ccc2c(c1)Cn1c-2nc2ccccc21,1.41µM,1.12µM,6.01µM,?,?,10µM
Cc1cc(/C=C2/C(=N)N3C(c4ccccc4)=CSC3=NC2=O)c(C)n1-c1ccccc1,0,0,2.39µM,?,0,0
CC(=O)Nc1nc(-c2ccc(Cl)cc2)ns1,?,4µM,11µM,?,0,?
COc1ccccc1C(=O)NNC(=O)c1cccc(O)c1,?,?,12µM,?,?,-
COc1ccc(-c2nc3ccccc3nc2-c2ccccc2)cc1OC,0,0,0,?,0,-
O=C(Nc1ccccc1Cl)c1cc(=O)c2ccccc2o1,3.5µM,?,15µM,?,?,-
COc1ccc(C(CNC(=O)c2cccc(S(=O)(=O)N3CCc4ccccc43)c2)N(C)C)cc1 (centres undefined),-,-,-,0,0,-
O=C(N/N=C/c1cc([N+](=O)[O-])ccc1O)C12CC3CC(CC(C3)C1)C2,0,0,?,?,0,0
